Screening data from PubChem BioAssay.
Shown are actives, neighbours in structure and some others; about 1.1% of the full set was active somewhere.
PINK1 modulator: A Quantitative High throughput Screen to Identify Chemical Modulators of PINK1 Expression; AID 624263, 2012; PINK1 immunofluorescence, high-content cytometry, 24 h; 410,000 tested, 0.2% active; Potency, µM (series often up to 76.6 µM), usual class: activators; active = well fitted activation curve with a large enough effect; inconclusive = small, poorly fitted or top-dose-only effect; cell line not stated here; also: nearly all actives have a fitted effect of over 65% in size
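PINK1 protein level read as immunofluorescence by microplate cytometer in a fixed, stained stable cell line after 24 h exposure to five compound concentrations, with CCCP as control.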
GALK inh: qHTS Assay for Inhibitors of Human Galactokinase (GALK). P51570. Purified GALK, Kinase-Glo residual ATP luminescence. Potency, µM (doses to about 57.5 µM), most hits filed as inhibitors. 270,000 tested, 0.007% active. AID 1868, 2009
Target sequence (P51570 whole entry, looked up): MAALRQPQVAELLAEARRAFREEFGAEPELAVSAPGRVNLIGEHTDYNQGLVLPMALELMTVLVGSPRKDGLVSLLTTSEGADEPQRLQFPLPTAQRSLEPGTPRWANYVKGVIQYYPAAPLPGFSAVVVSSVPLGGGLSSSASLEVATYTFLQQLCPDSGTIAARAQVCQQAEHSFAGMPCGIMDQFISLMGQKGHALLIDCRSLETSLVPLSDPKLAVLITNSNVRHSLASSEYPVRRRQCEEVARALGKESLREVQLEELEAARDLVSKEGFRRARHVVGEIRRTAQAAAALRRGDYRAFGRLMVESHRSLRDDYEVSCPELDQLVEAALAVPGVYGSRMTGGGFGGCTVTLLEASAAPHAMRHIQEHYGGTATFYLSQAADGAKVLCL
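5 nM enzyme, 35 uM ATP, 100 uM galactose, 20 mM HEPES pH8.0, 5 mM MgCl2; 1 h RT; residual ATP by Kinase-Glo Plus luminescence, qHTS format.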
miR-21 reporter: qHTS Assay for Modulators of miRNAs and/orActivators of miR-21. Potency, µM (titrated, usually from 38.3 µM), usual class: activators. 340,000 tested, under 10 active. AID 2288, 2010. HeLa miR-21 FLuc reporter, luciferase, 48 h;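 also: miR-21 action dims this reporter so a rising signal means less miR-21 action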
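HeLa miR-21-FLuc reporter line, endogenous miR-21; 2000 cells/well in DMEM/10% FBS; compound titration up to ~40uM final, 48 h, 37 degree Celsius; luciferase detection reagent, 15 min lysis, CCD luminescence.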
TrxR1 inh: qHTS Assay for Inhibitors of Mammalian Selenoprotein Thioredoxin Reductase 1 (TrxR1): qHTS; 390,000 tested, 1% active; AID 588453, 2011; Thioredoxin reductase 1, cytoplasmic (Rattus norvegicus), O89049; Potency, µM (doses to about 114 µM), actives largely listed as inhibitors; recombinant rTrxR1, NADPH fluorescence consumption, selenite substrate; also: nearly all actives have a fitted effect of over 65% in size
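Rat TrxR1 (90 nM in the dispensed reagent) was pre-reduced with 400 uM NADPH for 5 min at room temperature, then incubated with compound for 15 min. After 400 uM selenite was added, NADPH fluorescence (Ex 340/Em 450 nm) was followed for 8 min.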
TrxR1 substrate: qHTS Assay for Substrates of Mammalian Selenoprotein Thioredoxin Reductase 1 (TrxR1): qHTS; Thioredoxin reductase 1, cytoplasmic (Rattus norvegicus), O89049; purified TrxR1 substrate turnover, NADPH consumption readout; Potency, µM (doses to about 114 µM); 390,000 tested, 0.01% active; also: nearly all actives have a fitted effect of over 50% in size
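Rat TrxR1, dispensed at 90 nM, was prereduced with 400 uM NADPH (final) for 5 min at ~22 deg C, then incubated with compound 15 min before 400 uM selenite. A first-read NADPH fluorescence drop versus no-compound background flagged substrates.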
Large screens that a line does not name were inactive. Unless noted, calls follow the shape of the dose curve; as a rule, active = well fitted curve in the direction sought with a large enough effect; inconclusive = small, poorly fitted or top-dose-only effect, or another doubt; inactive = no such curve, though single readings can be large; an effect the other way counts as inactive or inconclusive.

COc1ccc(S(=O)(=O)Nc2ccccc2C(=O)Nc2nc(-c3ccc(F)cc3)cs2)cc1OC	PINK1 modulator inconclusive, miR-21 reporter inconclusive
O=C(Nc1ncccn1)c1cc([N+](=O)[O-])cc([N+](=O)[O-])c1	none
CCN1C(=O)CS/C1=N\S(=O)(=O)c1ccc(Cl)cc1	none
O=[N+]([O-])c1c(NCCCO)cc(Sc2ccc(Cl)cc2)c2nonc12	TrxR1 inh 2.8µM
O=[N+]([O-])c1cc(-c2ncccn2)c([N+](=O)[O-])s1	miR-21 reporter inconclusive, TrxR1 inh 2µM (no result: GALK inh)
O=C(Cn1ccn(-c2ccc(F)c(F)c2)c(=O)c1=O)c1ccc(F)cc1	none (no result: GALK inh)
CC(=O)Oc1ccc(N2C(=O)CCC2=O)cc1	none
COC(=O)c1scc(S(=O)(=O)C(C)C)c1N/N=C(\C#N)C(=O)c1ccc(Cl)cc1	PINK1 modulator 40µM
CCN1CCN(C(=O)c2cnn(-c3ncc4c(n3)-c3ccccc3CCC4)c2COC)CC1	none (no result: GALK inh, miR-21 reporter, TrxR1 inh, TrxR1 substrate)
CC(=O)Nc1cc(C(=O)N2CCSCC2)cc2ncn(CCc3ccccn3)c12	none (no result: GALK inh, miR-21 reporter, TrxR1 inh, TrxR1 substrate)
COC(=O)CCSc1cc(NCCOC(C)=O)c([N+](=O)[O-])c2nonc12	none
Cc1cccc(NCCC(=O)c2ccc([N+](=O)[O-])cc2)c1C	TrxR1 inh 4.5µM
COc1ccc(-c2csc(NC(=O)c3ccccc3NS(=O)(=O)c3ccc(C)cc3)n2)cc1	PINK1 modulator 14µM
Cn1ccnc1Sc1cc(NCCCO)c([N+](=O)[O-])c2nonc12	miR-21 reporter inconclusive, TrxR1 inh inconclusive
O=C(CN(C(=O)Cn1nnc(-c2cccs2)n1)c1ccc2c(c1)OCCO2)NCc1ccccc1	none
O=C(c1ccccc1)n1nnc2ccccc21	TrxR1 inh 5µM
COc1ccc(Oc2ncc3nc(-c4cn(C)c5ccccc45)c(=O)n(C)c3n2)cc1	none (no result: GALK inh, miR-21 reporter, TrxR1 inh, TrxR1 substrate)
COc1ccc(-c2cc(C(=O)Nc3c(Cl)cc(Cl)cc3Cl)c3ccccc3n2)cc1OC	PINK1 modulator inconclusive, TrxR1 inh 79µM
COc1cccc(NC(=O)Cc2ccccc2)c1	none
COc1ccc(-c2cc(C(=O)Nc3ccc(Cl)cc3Cl)c3ccccc3n2)cc1OC	none
O=C(N/N=C/c1cn(-c2cccs2)nc1-c1ccccc1)c1ccccc1O	PINK1 modulator 28µM, miR-21 reporter inconclusive
COCCNC(=O)Cn1cc(S(=O)(=O)Cc2ccccc2Cl)c2ccccc21	none (no result: GALK inh)
Cc1ccc(C)c(Cn2c(=O)c3c(nc4n3CCN4c3ccccc3)n(C)c2=O)c1	none (no result: GALK inh)
CCc1cc2ccc(C)cc2nc1SCC(=O)N1CCN(C(=O)c2ccco2)CC1	TrxR1 inh 4µM
COc1ccccc1NC(=O)N1CCN(c2nnc(C)c3c(C)n(-c4ccccc4)nc23)CC1	none (no result: GALK inh)
Cc1nc(C)n(CC(=O)NCC2Cc3cc(-c4ccsc4)cc(Cl)c3O2)n1 (stereo not drawn)	none (no result: GALK inh, miR-21 reporter, TrxR1 inh, TrxR1 substrate)
O=c1c2cc3c(cc2n(Cc2cccc(F)c2)c(=O)n1Cc1nc(-c2ccccc2)no1)OCO3	none (no result: GALK inh)
CC(=O)Nc1ccc(-c2nc3ccc(NC(C)=O)cc3o2)cc1	TrxR1 inh 50µM
Cc1cccc(-n2[nH]c(C)c(C=Nc3ccc4[nH]c(=O)[nH]c4c3)c2=O)c1	PINK1 modulator 32µM
Cc1[nH]n(-c2ccccc2)c(=O)c1C=Nc1ccc2[nH]c(=O)[nH]c2c1	PINK1 modulator 35µM
CCOc1ccc(C(=O)CCN2CCCCCC2)cc1	miR-21 reporter inconclusive, TrxR1 inh 0.25µM
CC(C)c1ccc(CN(C(=O)c2ccco2)C2CCS(=O)(=O)C2)cc1 (stereo not drawn)	none
O=C(CSc1nc2ccc(Cl)cc2[nH]1)N1CCN(C(=O)c2ccco2)CC1	TrxR1 inh 16µM
COc1ccc(C(=O)C2C(=O)C(=O)N(Cc3ccco3)C2c2cccs2)cc1 (stereo not drawn)	TrxR1 inh 45µM (no result: GALK inh, miR-21 reporter)
CC(=O)Oc1cccc(N2C(=O)C3C(C2=O)C2C=CC3C23CC3)c1 (stereo not drawn)	none
